Hit rate of the full screen: of about 340,000 compounds, about 2,300 (0.68%) were called active. Shown is part of a subset that was picked to be rich in actives. A number with no mark means an inactive call. Rule as the data show it: active = growth rescue above about 28% (passing the limit was not always enough); inconclusive = no clear call, values can overlap the other calls.
Experiment: rescue of yeast from PfHsp40 toxicity, primary screen, S. cerevisiae, ATP luminescence (AID 504582);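 also: yeast W303a lacking pdr1 and pdr3 grown in galactose medium; growth measured after three days at 30 °C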
Conditions: S. cerevisiae expressing PfHsp40, growth rescue, at 12.5 µM, hits give high values

Row | SMILES | growth rescue
1 | Cc1c(Cl)c([N+](=O)[O-])nn1Cc1ccc(C(=O)N/N=C\c2cc(Cl)ccc2O)o1 | 29.8% (active)
2 | O=C(NNC(=O)c1ccccc1O)c1ccccc1O | 68% (active)
3 | CC1=CC(C)(C)N(C(=O)CSc2nccn2C)c2cc(C)ccc21 | -0.0285%
4 | COc1cnc(-c2ccccn2)nc1Oc1ccc(C(C)(C)C)cc1 | 162% (active)
5 | O=C(CN1C(=O)NC2(CCCCC2)C1=O)NCCC1=CCCCC1 | -1.2%
6 | NS(=O)(=O)c1ccc(CNC(=S)NC(=O)c2ccco2)cc1 | 0.284%
7 | O=C(N/N=C\c1ccc(Br)cc1)c1ccc(Cn2cccn2)o1 | 0.111%
8 | CC(=O)c1ccc(S(=O)(=O)Nc2ccc(C(=O)NCC(c3ccccc3)N(C)C)cc2)cc1 (centres undefined) | 0.039%
9 | COc1ccccc1CNC(=O)C1CCN(C(=O)[C@@H]2Cc3ccccc3CN2)CC1 | -0.254%
10 | CCn1c(SC)nc(O)c(C(c2ccc(OC)c(O)c2)c2c(O)nc(SC)n(CC)c2=O)c1=O | -0.176%
11 | O=S(=O)(NC1CC1)c1ccc(Cl)cc1 | -0.92%
12 | COc1cc2c(cc1OC)C(C)N(S(=O)(=O)c1cnc(Cl)c(Cl)c1)CC2 (centres undefined) | 1.43%
13 | CC1(C)NC(=O)N(CCCCSc2ccc(Cl)cc2)C1=O | 0.18%
14 | COc1ccccc1C1CCN(C(=S)Nc2ccc(Br)cc2)CC1 | 41.2% (active)
15 | CCc1cc(C(=O)c2ccc(OC)cc2)c(NC(=O)CN2CCN(C)CC2)s1 | -1.5%
16 | O=C(/C=C/c1cccc([N+](=O)[O-])c1)OCC(=O)N1CCOCC1 | -0.951%
17 | CCc1ccccc1N(CC(=O)N1CCN(c2ccccc2F)CC1)S(C)(=O)=O | 0.191%
18 | Cc1ccnc2nc(C(=O)Nc3nnc(-c4ccccc4)o3)nn12 | -0.238%
19 | CC(Sc1nnc(-c2cccs2)n1C1CC1)C(=O)NCC1CCCO1 (centres undefined) | -0.606%
20 | CCOc1ccc(-c2nc(N)ncc2-c2ccccc2OC)c(O)c1 | 1.96%
21 | CCCCCC(=O)N1CCN(S(=O)(=O)c2ccc3c(c2)OCCCO3)CC1 | 1.79%
22 | COc1ccc(/C=C(\C#N)C(=O)NCCCn2ccnc2)cc1 | -0.489%

Row | SMILES | growth rescue
23 | CC(=O)/C(=N\Nc1ccc(Cl)cc1Cl)Sc1cccc2cccnc12 | 67.7% (active)
24 | Cn1cc(Cl)c(C(=O)NNC(=S)Nc2cccc(Cl)c2)n1 | -0.14%
25 | CC12CCC(C(=O)N(NC(=O)c3ccccc3O)C1=O)C2(C)C (centres undefined) | 64.6% (active)
26 | CCOC(=O)CCNC(=O)N1CCCC(C(=O)c2ccccc2SC)C1 (centres undefined) | -0.934%
27 | CC(Oc1cccc(NC(=O)c2cccs2)c1)C(=O)c1ccccc1 (centres undefined) | 3.27%
28 | Cc1ccccc1Nc1nnc(SCC(=O)c2cc3ccccc3o2)s1 | 0.609%
29 | CCc1cc2c(=O)c(-c3ccon3)c(N)oc2cc1OC | -0.783%
30 | CC(=NCc1ccc2c(c1)OCO2)c1c(O)[nH]c(=O)[nH]c1=O | -0.437%
31 | CCC1CCCCN1C(=O)CSc1nc2c(c(=O)n(C)c(=O)n2C)n1C (centres undefined) | 17.3%
32 | Cc1nc2ccccn2c1C(=O)NN=C1CCN(C)CC1 | -0.557%
33 | Cc1[nH]c2c(C(=O)N3CCCC(CCC(=O)NCc4ccccc4F)C3)cccc2c1C (centres undefined) | 1.34%
34 | COC(=O)[C@@H]1C[C@@]2(O)[C@@H](O)[C@@H](O)[C@@H](O)C[C@H]2N1Cc1ccc(C)s1 | -0.441%
35 | O=C(Cc1ccc(Br)cc1)NCCc1ccccc1 | 1.3%
36 | CCc1ccc(NC(=O)NC(C)c2ccc3c(c2)OCO3)cc1 (centres undefined) | 1.14%
37 | Cn1ccc(=Nc2ccc(NC(=O)c3ccc(N=c4ccn(C)c5ccc([N+](=O)[O-])cc45)cc3)cc2)cc1 | 236% (active)
38 | COc1ccc(OCc2ccc(-c3nc4ccccc4c(=O)n3N)o2)cc1 | 0.704%
39 | O=S(=O)(Cc1ccccc1)c1nc2ccccc2n1Cc1ccccn1 | -1.91%
40 | COc1ccc2[nH]c(C(=O)N3CCN(C)CC3)c(C)c2c1 | -0.899%
41 | COc1ccc(-c2nc3n(c(=O)c2C#N)CCS3)c(OC)c1 | -0.93%
42 | COC(=O)c1cccc([N+](=O)[O-])c1CS(=O)(=O)c1ccc(C)cc1 | -1.34%
43 | COc1ccc(C(=O)NC(=S)NC2CCCCC2)cc1 | 0.972%
44 | COc1ccc(OC)c(C(=O)c2ccc(C(=O)N3CCN(Cc4csc(C)n4)CC3)cc2)c1 | -1.18%

Row | SMILES | growth rescue
45 | CC1(C(=O)O)CCC(C(=O)Nc2ccc(Cl)c(Cl)c2)C1(C)C (centres undefined) | -0.486%
46 | O=c1c(/C=N/O)coc2ccc(Cl)cc12 | 412% (active)
47 | CCC/C(=N\O)c1c[nH]c2ccccc12 | 0.247%
48 | C#CCOCCOCCOCCNc1nc(N2CCN(C(=O)[C@H](C(C)C)n3cc(CCO)nn3)CC2)nc(N2CCN(C(=O)[C@H](C(C)C)n3cc(CCO)nn3)CC2)n1 | -2.28%
49 | Cc1ccc(-n2c(C)nnc2SCC(=O)NC2CC2)cc1 | 0.655%
50 | CCOC(=O)C1CCN(Cc2coc3ccc(Cl)cc3c2=O)CC1 | -0.75%
51 | COCCCNS(=O)(=O)c1cccc(S(=O)(=O)c2cccc(S(=O)(=O)NCCCOC)c2)c1 | -1.18%
52 | Cc1ccc(S(=O)(=O)N2CCOCC2)cc1NC(=O)COC(=O)c1cnccn1 | 0.734%
53 | CSc1ccc(/C=N/NC(=O)c2cccc(Cl)c2)cc1 | 40.3% (active)
54 | NC(=O)Cn1nc([N+](=O)[O-])nc1Oc1ccc(Br)cc1 | 1.81%
55 | Cc1ccc(C)c2[nH]c(=O)c(CN(Cc3cccnc3)C(=S)NCc3ccco3)cc12 | 0.529%
56 | Cc1cc(C)cc(OCC(=O)NNC(=O)c2cc3ccccc3oc2=O)c1 | -1.97%
57 | CC(=O)c1ccc(NC(=O)c2ccc(-n3cncn3)c([N+](=O)[O-])c2)cc1 | 0.873%
58 | O=C1NC2(CCCCCC2)C(=O)N1CCS(=O)(=O)Oc1ccccc1 | 0.283%
59 | O=C(OCc1ccc(-c2ccccc2)cc1)c1cccc(O)c1 | 179% (active)
60 | COc1ccc(CCNc2nc(C)cc(C)n2)cc1OC | 0.933%
61 | CC(=NCc1ccc2c(c1)OCO2)C1=C(O)c2ccccc2C1=O | 47.2% (active)
62 | O=c1oc2ccccc2cc1-c1cn(-c2ccccc2)c(=S)[nH]1 | 2.32%
63 | Cc1c(C(=O)N(C)CCc2cnn(C)c2)oc2c(F)cccc12 | 6.8%
64 | O=C(NN=Cc1ccccc1)c1ccccc1 | 0.391%

— PubChem BioAssay AID504582 (Broad Institute, 2011)
